# Test results published in PubChem BioAssay AID1458 (National Center for Advancing Translational Sciences (NCATS), 2008).
# Out of some 210,000 compounds screened, about 5,900 (2.8%) were called active. Where a call stands in place of a potency, no number is given. Another 5% or so got no clear call; they are omitted. The call rests on the fitted dose curve; in most records, active means well fitted activation curve with a large enough effect; inconclusive means small, poorly fitted or top-dose-only effect; inactive means no such curve, though single readings can be large or run the other way. The sample as a whole holds a higher share of actives than the screen did.
# Test: qHTS Assay for Enhancers of SMN2 Splice Variant Expression; further: nearly all actives have a fitted effect of over 55% in size
# Conditions: HEK293 SMN2-luciferase splicing reporter, luminescence, 30-36 h; series mostly up to 46.1 µM
# Procedure, shortened: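 HEK293 cells carry an SMN2 minigene-luciferase reporter in which exon 7 inclusion puts luciferase in frame. Cells were seeded at 2000 cells/well, attached for 10-12 hours, then exposed to compounds for 30-36 hours at 37C before ONE-Glo luminescence.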
# Potency means the concentration at half of the fitted maximal effect.
row,SMILES,Potency
1,O=C(CSCc1ccc(Cl)cc1)N1CCN(Cc2ccc3c(c2)OCO3)CC1,inactive
2,N/C(=N\OC(=O)Cc1ccc([N+](=O)[O-])cc1)c1ccccn1,inactive
3,COc1ccc(C(=O)NC(=S)Nc2ccc(N3CCCC3)cc2)cc1OC,inactive
4,CSc1ncccc1C(=O)Nc1nc2ccc(F)cc2s1,inactive
5,COc1cc(OC)cc(C(=O)Nc2c(C(=O)Nc3ccc(F)cc3)oc3ccccc23)c1,inactive
6,CCCN1CN=C(NS(=O)(=O)c2ccc(NC(C)=O)cc2)NC1,inactive
7,CCc1nn(CC(=O)N2CCN(c3ccc(Cl)cc3)CC2)c(=O)c2cc3occc3n12,inactive
8,O=C(Cn1ncc2c3ccccc3n(Cc3ccccc3)c2c1=O)NCc1ccccn1,inactive
9,COC(=O)c1ccc(C2C(C(=O)Nc3ccccc3)=C(C)Nc3nc4ccccc4n32)cc1 (stereo not given),inactive
10,COc1cccc(OCCCN2CCCCCC2)c1,inactive
11,COc1ccc(C2NC(=O)N(C)C3=C2C(=O)N(c2ccc(C(=O)O)cc2)C3)cc1 (stereo not given),inactive
12,COC(=O)c1ccc(NC(=O)c2cccc3c2C(=O)N(C2CCCCC2)C3)cc1,inactive
13,CC(C)(C)c1ccc(/C=C/C(=O)NC2CCS(=O)(=O)C2)cc1 (stereo not given),inactive
14,O=C(Nc1ccc2c(c1)OCCO2)C(c1ccc(F)cc1)N1CCCCC1 (stereo not given),inactive
15,COc1ccc(C(CC(=O)O)NC(=O)Cc2ccccc2)cc1 (stereo not given),inactive
16,COC(=O)CC1Oc2ccccc2-n2cc(-c3ccccc3)nc21 (stereo not given),inactive
17,CCC(C)(C)NC(=O)C(c1cccn1C)N(Cc1ccc(C)cc1)C(=O)Cn1nnc2ccccc21 (stereo not given),15.8 µM (active)
18,N#Cc1c(NC(=O)CCCl)sc2c1CCCCC2,inactive
19,CCSc1nnc(-c2cc3c(s2)-c2ccccc2CC3)o1,15.8 µM (active)
20,Cc1ccc(Nc2nnc(SCc3ccccc3)s2)cc1,14.1 µM (active)
21,Cc1nonc1NC(=O)CSc1nc2ccccc2cc1C#N,inactive
22,COc1cccc(C(=O)Nc2cc3c(cc2Br)OCCCO3)c1,10 µM (active)
23,Cc1cccc(NC(=O)C2CCCN2S(=O)(=O)c2cccc3nsnc23)c1C (stereo not given),inactive
24,COc1ccc(Oc2coc3cc(OC(=O)c4cncc(Br)c4)ccc3c2=O)cc1,inactive
25,COc1ccc2c(c1OC)C(=O)OC2Nc1nc(-c2ccccc2)cs1 (stereo not given),inactive

row,SMILES,Potency
1,O=C(NCC12CC3CC(CC(C3)C1)C2)c1cc2nc(-c3ccccc3)cc(C(F)(F)F)n2n1,inactive
2,CCOC(=O)c1c(C)oc2ccc(N(C(=O)c3ccncc3)S(=O)(=O)c3ccc(CC)cc3)cc12,inactive
3,CCCNC(=O)C(CC)n1nc(CC)n2c(cc3oc(C)cc32)c1=O (stereo not given),inactive
4,O=C(NCCc1c[nH]c2ccccc12)c1cc2ccccc2oc1=O,17.8 µM (active)
5,CCC(=O)NC(=S)Nc1ccc(NC(=O)c2ccco2)c(Cl)c1,inactive
6,C(=N\n1cnnc1)/c1cccnc1,inactive
7,CCc1ccc(NC(=O)Cn2c(=O)n(CCC(=O)NCc3ccc4c(c3)OCO4)c(=O)c3ccccc32)cc1,inactive
8,O=C(O)CCCCc1nc2ccccc2s1,inactive
9,O=C(OCc1ccc([N+](=O)[O-])cc1)c1ccccn1,inactive
10,Cn1nc(-c2ccccc2)c(-c2ccccc2)c(C(=O)Nc2ccc(S(N)(=O)=O)cc2)c1=O,inactive
11,Cn1c(=O)c(C(=O)O)nn(-c2ccccc2)c1=O,inactive
12,O=C(CSc1ncc(S(=O)(=O)c2ccc(Br)cc2)c(=O)[nH]1)Nc1ccc2c(c1)OCCO2,inactive
13,Cc1cc(C)nc(N/N=C/c2c(C)oc3ccccc23)n1,inactive
14,CC(C)c1nc(-c2ccccn2)no1,inactive
15,O=c1c(-c2ccccc2)coc2c(CN3CCOCC3)c(O)ccc12,inactive
16,N#Cc1nc(/C=C/c2ccc(F)cc2)oc1NCc1ccc(F)cc1,inactive
17,CC(C)c1ccc(NC(=O)CN(C)S(=O)(=O)c2ccc3c(c2)c(=O)n(C)c(=O)n3C)cc1,inactive
18,Cc1ccc2nc(/C(C#N)=C/c3ccc(-c4ccc(C(=O)OC(C)C)cc4)o3)[nH]c2c1,11.2 µM (active)
19,COC(=O)c1ccccc1NC(=O)c1ccc(COc2ccccc2Cl)o1,inactive
20,COc1cc(OC)cc(-c2nc3nc(C)c(CCC(=O)Nc4ccccc4)c(C)n3n2)c1,inactive
21,NC(=S)N/N=C/c1ccc([N+](=O)[O-])cc1,inactive
22,O=C(NC1(C(F)(F)F)N=C(c2ccccc2)N(C2CCCCC2)C1=O)c1ccccc1F (stereo not given),inactive
23,O=S(=O)(NCC(c1ccccc1)N1CCc2ccccc21)c1ccccc1 (stereo not given),inactive
24,O=C(NCCC1=CCCCC1)c1ccc2c(c1)N(Cc1ccccc1F)C(=O)c1ccccc1S2(=O)=O,inactive
25,O=C(Nc1cccc(NC(=O)c2ccco2)c1)c1cnccn1,inactive

row,SMILES,Potency
1,COc1cccc(N2CCN(S(=O)(=O)c3cc(Br)cc4c3N(C(=O)C3CC3)CC4)CC2)c1,inactive
2,Cn1c(=NC(=O)CSCC(=O)N2CCOCC2)sc2ccccc21,inactive
3,Cn1c(-c2ccco2)nc2cc3ccccc3cc21,2.51 µM (active)
4,COc1ccc(C(F)(F)F)cc1NC(=O)c1sc2nc(-c3cccs3)ccc2c1N,inactive
5,Cc1cccc(C)c1OC(=O)CSc1nnc(-c2ccccc2)o1,inactive
6,COCc1cc(C)nc(SCC(=O)Nc2cccc(C)c2)c1C#N,inactive
7,COc1ccc(CCn2cc3c(c2-c2ccc(Br)cc2)c(=O)n(C)c(=O)n3C)cc1OC,inactive
8,CCOc1ccc2c(c1)C(c1ccc(C)cc1)=NNC(c1ccc(C)cc1)=N2,12.6 µM (active)
9,O=C(CSC(=S)N1CCOCC1)c1ccccc1,0.794 µM (active)
10,COc1cc(/C=N/O)ccc1OCc1ccc([N+](=O)[O-])cc1,14.1 µM (active)
11,CCc1ccc(NC(=O)N2CCN(c3ccccc3)CC2)cc1,inactive
12,CCOC(=O)c1ccc(-c2ccc(/C=C(\C#N)C(=O)Nc3ccc(OCC)cc3)o2)cc1,inactive
13,C1=C(CCNc2ncnc3c2cnn3-c2ccccc2)CCCC1,12.6 µM (active)
14,CC(=O)Nc1cccc(C(=O)Nc2nc(C)cs2)c1,inactive
15,Cc1cc2nc(-c3ccc(NC(=O)c4cccnc4)cc3)oc2cc1C,12.6 µM (active)
16,Cc1c(Cl)cnc(NC(=O)COC(=O)c2ccc(S(=O)(=O)NCc3ccco3)cc2)c1Cl,inactive
17,COc1ccc(S(=O)(=O)NCCc2cc3ccc(C)c(C)c3[nH]c2=O)cc1,inactive
18,Oc1ccccc1-c1nc2ccc(Cl)cn2c1Nc1ccc2c(c1)OCCO2,inactive
19,CCCOC(=O)c1cc2ccccc2oc1=O,inactive
20,Cc1cc(C)c2oc(C(=O)Nc3c(C(=O)Nc4ccccc4)oc4ccccc34)cc(=O)c2c1,inactive
21,CCOc1ccc(CNC(=O)C2CCN(c3nnc(-n4cccc4CNc4ccc(C)cc4)s3)CC2)cc1OC,inactive
22,Brc1ccc(-c2nnc(-c3ccccc3)o2)o1,14.1 µM (active)
23,CN(c1nc2ccccc2n2c(-c3ccco3)nnc12)S(=O)(=O)c1ccccc1,inactive
24,Cn1c(=O)c2c(-c3ccccc3Br)n(Cc3ccccc3)cc2n(C)c1=O,inactive
25,OC(c1nnc(-c2ccccc2)o1)c1cccs1 (stereo not given),inactive

row,SMILES,Potency
1,CCc1nn(CC(=O)N2CCN(c3cccc(C(F)(F)F)c3)CC2)c(=O)c2cc3occc3n12,inactive
2,CC(OC(=O)c1ccc2ccccc2n1)C(=O)c1ccccc1 (stereo not given),inactive
3,COc1cc(NC(=O)CN(C)S(=O)(=O)c2ccc3nc(C)sc3c2)cc(OC)c1,inactive
4,COc1ccc(NC(=O)c2sc(N)nc2-c2ccccc2)cc1,inactive
5,CN(Cc1ccccc1)C(=O)c1cn(C)c2ccc(S(=O)(=O)N(C)C3CCCCC3)cc2c1=O,inactive
6,CCOc1ccc(/C=C(\C#N)c2nc3ccccc3c(=O)[nH]2)cc1OC,inactive
7,Cc1ccc(Nc2c(-c3ccc(Cl)cc3)nc3sccn23)c(C)c1,inactive
8,CC(NC(=O)c1cc(-c2ccccc2)on1)c1ccccc1 (stereo not given),inactive
9,CCCCNC(=O)c1ccc2c(c1)NC(=O)C(C(C)C)N2 (stereo not given),inactive
10,Cc1ccc(S(=O)(=O)n2nc(-c3ccc(Cl)cc3)nc2NCc2ccccc2)cc1,inactive
11,CSc1ccc(/C=N/NC(=O)c2cccc(Cl)c2)cc1,10 µM (active)
12,CC(C)CC(=O)NC(=S)NCc1ccccc1,inactive
13,CCOc1nc(-c2ccc(OC)cc2)ccc1-c1noc(-c2cc(OC)c(OC)c(OC)c2)n1,inactive
14,O=C(Nc1ccc(Br)cn1)c1ccc([N+](=O)[O-])o1,inactive
15,Cc1ccnc(Nc2nc3ccccc3s2)n1,3.55 µM (active)
16,O=C(NCc1ccc(F)cc1)c1ccc2nc(N3CCCCC3)sc2c1,4.47 µM (active)
17,COc1ccccc1C(=O)CSc1cccc[n+]1[O-],inactive
18,Cc1c(-c2ccccc2)n[nH]c1C(=O)N=Nc1c(O)[nH]c2ccccc12,20 µM (active)
19,COC(=O)C1=C(c2ccccc2)c2ccccc2S(=O)(=O)N1CC(=O)Nc1ccccc1C(F)(F)F,inactive
20,COc1ccc(/C=C/c2noc(-c3ccccc3O)n2)cc1OC,inactive
21,CC(C)C(=O)Nc1cccc(NC(=O)c2ccc([N+](=O)[O-])cc2Cl)c1,inactive
22,c1ccc(CSc2nnc(-c3ccco3)n2Cc2ccccc2)cc1,22.4 µM (active)
23,Cc1ccc(Nc2nnc(SCC(=O)c3cc4ccccc4o3)s2)cc1C,12.6 µM (active)
24,CCOc1ncccc1C(=O)OCc1cn2cc(Cl)ccc2n1,inactive
25,CCn1nnnc1SCC(=O)c1ccc(C)cc1C,2.82 µM (active)
